{
  "source": "the antibiotic and cytotoxicity screens of Wong et al. (2023)",
  "note": "The campaign covered roughly 39,000 compounds. About 3,300 (8.5%) were called active. The full list was thinned out, with actives kept by preference.",
  "data": [
    {"test_system": "HepG2", "assay": "cytotoxicity call (relative viability < 0.9)", "details": "10 µM", "values": [
      {"smiles": "CCCN(C)C[C@@H]1OCCCC[C@H](C)Oc2ccc(NC(=O)Nc3ccc(C(F)(F)F)cc3)cc2C(=O)N([C@@H](C)CO)C[C@@H]1C", "cytotoxicity call": "inactive"},
      {"smiles": "C[C@H]1CN([C@@H](C)CO)C(=O)c2cc(NC(=O)CCN3CCOCC3)ccc2O[C@H]1CN(C)Cc1ccc(C(=O)O)cc1", "cytotoxicity call": "inactive"},
      {"smiles": "C[C@H]1CCCCO[C@H](CN(C)C(=O)Nc2ccc(C(F)(F)F)cc2)[C@@H](C)CN([C@@H](C)CO)C(=O)c2cc(NS(=O)(=O)c3cn(C)cn3)ccc2O1", "cytotoxicity call": "inactive"},
      {"smiles": "C[C@H]1CN([C@@H](C)CO)C(=O)Cc2cc(NC(=O)Cn3cnnn3)ccc2O[C@H]1CN(C)Cc1ccc(-c2ccccc2)cc1", "cytotoxicity call": "inactive"},
      {"smiles": "COc1ccc([C@H]([C@@H](O)Cc2ccccc2)N(CC#C[C@@H](O)c2ccccc2)[C@@H](Cc2ccccc2)C(OC)OC)cc1", "cytotoxicity call": "inactive"},
      {"smiles": "O=C(C[C@H]1CC[C@H](NC(=O)c2ccc(F)cc2)[C@H](CO)O1)NCc1ccncn1", "cytotoxicity call": "inactive"},
      {"smiles": "N#C/C(=C\\c1ccc(O)c(O)c1)C(N)=O", "cytotoxicity call": "active"},
      {"smiles": "Cc1noc(C)c1S(=O)(=O)Nc1ccc2c(c1)CC(=O)N([C@@H](C)CO)C[C@@H](C)[C@H](CN(C)S(=O)(=O)c1ccc(Cl)cc1)O2", "cytotoxicity call": "active"},
      {"smiles": "O=C(O)c1ccc(-c2ccccc2)cc1", "cytotoxicity call": "inactive"},
      {"smiles": "Cc1ccc(S(=O)(=O)Nc2ccc3c(c2)C(=O)N([C@@H](C)CO)C[C@@H](C)[C@@H](CN(C)Cc2ccc(Cl)c(Cl)c2)OCCCC[C@@H](C)O3)cc1", "cytotoxicity call": "active"},
      {"smiles": "C[C@@H]1CCCCO[C@H](CN(C)S(=O)(=O)c2ccc(Cl)cc2)[C@H](C)CN([C@H](C)CO)C(=O)c2cc(NS(=O)(=O)c3ccc(F)cc3)ccc2O1", "cytotoxicity call": "inactive"},
      {"smiles": "O=c1c(-c2ccc(O)cc2)coc2cc(O[C@@H]3O[C@H](CO)[C@@H](O)[C@H](O)[C@H]3O)ccc12", "cytotoxicity call": "inactive"},
      {"smiles": "COc1ccc(NC(=O)N(C)C[C@@H]2OCCCC[C@@H](C)Oc3ccc(NS(=O)(=O)c4ccc(C)cc4)cc3C(=O)N([C@H](C)CO)C[C@@H]2C)cc1", "cytotoxicity call": "inactive"},
      {"smiles": "C[C@@H]1CN([C@@H](C)CO)C(=O)Cc2cc(NC(=O)Cc3cn(C)c4ccccc34)ccc2O[C@@H]1CN(C)Cc1ccc(Oc2ccccc2)cc1", "cytotoxicity call": "active"},
      {"smiles": "COc1ccc([C@H]2C/C=C\\C[C@H](c3cccc(Cl)c3)NC(=O)[C@@H](c3ccccc3)CC(=O)N2)c(OC)c1", "cytotoxicity call": "inactive"},
      {"smiles": "O=C1CCC(C(=O)O)CC1", "cytotoxicity call": "inactive"},
      {"smiles": "O=S(=O)(NCCN(C/C=C/c1ccc(F)cc1)C/C=C/c1ccc(F)cc1)c1cccc2cnccc12", "cytotoxicity call": "inactive"},
      {"smiles": "COc1ccc(C#Cc2cccc(-c3nc(C(=O)N4CCN(Cc5ccccc5)CC4)cc4c3[C@@H](CCO)N(S(=O)C(C)(C)C)C4)c2)cc1OC", "note": "(stereo partly specified)", "cytotoxicity call": "inactive"},
      {"smiles": "COc1ccc(S(=O)(=O)Nc2ccc3c(c2)C(=O)N([C@@H](C)CO)C[C@@H](C)[C@@H](CN(C)S(=O)(=O)c2cn(C)cn2)OCCCC[C@@H](C)O3)cc1", "cytotoxicity call": "inactive"},
      {"smiles": "COc1ccc(S(=O)(=O)N(C)C[C@H]2Oc3ccc(N(C)C)cc3C(=O)N([C@@H](C)CO)C[C@H]2C)cc1", "cytotoxicity call": "inactive"},
      {"smiles": "C[C@@H]1CCCCO[C@H](CN(C)Cc2ccc(Cl)c(Cl)c2)[C@@H](C)CN([C@@H](C)CO)C(=O)c2cc(NC(=O)CCC(F)(F)F)ccc2O1", "cytotoxicity call": "inactive"},
      {"smiles": "Cc1ccc(S(=O)(=O)N(C)C[C@H]2OCCCC[C@@H](C)Oc3ccc(NC(=O)Nc4ccc5c(c4)OCO5)cc3C(=O)N([C@H](C)CO)C[C@@H]2C)cc1", "cytotoxicity call": "inactive"},
      {"smiles": "COc1ccc(NC(=O)Nc2cccc3c2O[C@@H](CN(C)Cc2ccc(-c4ccccc4)cc2)[C@@H](C)CN([C@H](C)CO)C3=O)cc1", "cytotoxicity call": "inactive"},
      {"smiles": "CNC[C@@H]1Oc2ccc(NC(=O)CCN3CCOCC3)cc2CC(=O)N([C@@H](C)CO)C[C@H]1C", "cytotoxicity call": "inactive"},
      {"smiles": "COC(=O)[C@H](Cc1ccccc1)N1CC2=CC(=O)[C@H](C3CC3)[C@H]2[C@@H]1[C@@H](O)CCn1cc(-c2cccc(/C=C/C(=O)NO)c2)nn1", "cytotoxicity call": "inactive"},
      {"smiles": "CCC(=O)N(C)C[C@@H]1Oc2ncc(C#C[C@@H](C)O)cc2C(=O)N([C@H](C)CO)C[C@@H]1C", "cytotoxicity call": "inactive"},
      {"smiles": "C[C@H]1CN([C@@H](C)CO)C(=O)c2cccc(NC(=O)Nc3ccc(C(F)(F)F)cc3)c2O[C@@H]1CN(C)C(=O)Nc1ccccc1", "cytotoxicity call": "active"},
      {"smiles": "C[C@H]1CN([C@@H](C)CO)S(=O)(=O)c2ccc(C#Cc3ccncc3)cc2O[C@@H]1CN(C)C(=O)C1CCC1", "cytotoxicity call": "inactive"},
      {"smiles": "CC(C)NCC(O)c1ccc(O)c(O)c1.Cl", "note": "(stereo unspecified)", "cytotoxicity call": "active"},
      {"smiles": "COc1ccc(S(=O)(=O)Nc2ccc3c(c2)C(=O)N([C@@H](C)CO)C[C@H](C)[C@H](CN(C)C(=O)Nc2cccc4ccccc24)OCCCC[C@@H](C)O3)cc1", "cytotoxicity call": "inactive"},
      {"smiles": "COc1ccccc1-c1ccc2c(c1)O[C@@H](CN(C)S(=O)(=O)c1ccccc1)[C@@H](C)CN([C@@H](C)CO)S2(=O)=O", "cytotoxicity call": "inactive"},
      {"smiles": "CCC(=O)Nc1ccc2c(c1)OC[C@@H](C)N(C(=O)CN1CCOCC1)C[C@@H](C)[C@H](OC)CN(C)C2=O", "cytotoxicity call": "inactive"},
      {"smiles": "OCc1ccc(O[C@@H]2O[C@H](CO)[C@@H](O)[C@H](O)[C@H]2O)cc1", "cytotoxicity call": "inactive"},
      {"smiles": "CC(=O)N1Cc2cc(C(=O)NCC(F)(F)F)nc(-c3cccc(-c4cc5ccccc5o4)c3)c2[C@H]1CCO", "cytotoxicity call": "inactive"},
      {"smiles": "CC(C)N1C[C@H](C)[C@@H](CN(C)Cc2ccc(Oc3ccccc3)cc2)Oc2c(NC(=O)c3ccccc3)cccc2C1=O", "cytotoxicity call": "active"},
      {"smiles": "COc1ccc(S(=O)(=O)N2C[C@@H](O)COC[C@@H]3O[C@H](CC(=O)NCc4ccc(Cl)c(Cl)c4)CC[C@H]32)cc1", "cytotoxicity call": "inactive"},
      {"smiles": "O=C(C[C@H]1CC[C@@H]2[C@H](COC[C@@H](O)CN2C(=O)Nc2ccc(F)cc2)O1)NCCCN1CCOCC1", "cytotoxicity call": "inactive"},
      {"smiles": "O=C(c1ccncc1)N1C[C@H]2[C@@H](c3ccccc31)[C@H](CO)N2C(=O)CN1CCOCC1", "cytotoxicity call": "inactive"},
      {"smiles": "C#CCN1[C@H](/C=C/C2CC2)[C@H](Cc2ccccc2)OC(=O)[C@@H]1Cc1ccc(-n2cc(COc3ccccc3/C=C(C)/C=C/C(=O)NO)nn2)cc1", "cytotoxicity call": "active"},
      {"smiles": "C[C@H]1CN([C@@H](C)CO)C(=O)c2cc(NS(=O)(=O)c3ccc(F)cc3)ccc2O[C@H]1CN(C)Cc1ccc(Cl)c(Cl)c1", "cytotoxicity call": "inactive"},
      {"smiles": "CCCN1C[C@H](C)[C@H](OC)CN(C)C(=O)c2ccc(NS(=O)(=O)c3cn(C)cn3)cc2OC[C@@H]1C", "cytotoxicity call": "inactive"},
      {"smiles": "C[C@@H]1CCCCO[C@@H](CN(C)Cc2ccc3c(c2)OCO3)[C@@H](C)CN([C@H](C)CO)C(=O)c2cc(NC(=O)c3ccccc3)ccc2O1", "cytotoxicity call": "inactive"},
      {"smiles": "O=C(O[C@@H]1Cc2c(O)cc(O)cc2O[C@@H]1c1cc(O)c(O)c(O)c1-c1c([C@H]2Oc3cc(O)cc(O)c3C[C@H]2O)cc(O)c(O)c1O)c1cc(O)c(O)c(O)c1", "cytotoxicity call": "inactive"},
      {"smiles": "COc1ccc2c3c(n(c2c1)C)[C@H](CO)N(C[C@]13CCN(CC1)S(=O)(=O)c1ccccc1)C(=O)c1cccnc1", "cytotoxicity call": "inactive"},
      {"smiles": "CN(C)C1C(O)=C(C(N)=O)C(=O)C2(O)C(O)=C3C(=O)c4c(O)cccc4C(C)(O)C3C(O)C12.Cl", "note": "(stereo unspecified)", "cytotoxicity call": "inactive"},
      {"smiles": "N#Cc1c(-c2ccccc2)no[n+]1[O-]", "cytotoxicity call": "inactive"},
      {"smiles": "CC(C)(C)c1cc(NC(=O)Nc2ccc(Oc3ccnc4nc(O)cnc34)cc2F)n(-c2ccccc2)n1", "cytotoxicity call": "inactive"},
      {"smiles": "COc1ccc2c3c([nH]c2c1)[C@@H](CO)N(C[C@]13CCN(CC1)C(=O)CN(C)C)S(=O)(=O)C", "cytotoxicity call": "inactive"},
      {"smiles": "C[C@H](O)C#Cc1ccc2c(c1)O[C@@H](CN(C)C)[C@@H](C)CN([C@@H](C)CO)S2(=O)=O", "cytotoxicity call": "inactive"},
      {"smiles": "Cc1ccc(S(=O)(=O)Nc2ccc3c(c2)C(=O)N([C@@H](C)CO)C[C@@H](C)[C@@H](CN(C)C(=O)Nc2ccc4c(c2)OCO4)OCCCC[C@@H](C)O3)cc1", "cytotoxicity call": "inactive"},
      {"smiles": "Cc1ccc(S[C@]2(C(=O)NCc3ccccc3)CC(=O)N(Cc3ccccc3C(F)(F)F)[C@@H]2c2ccc(CO)cc2I)cc1", "cytotoxicity call": "inactive"},
      {"smiles": "C[C@@H]1CCCCO[C@@H](CN(C)C(=O)Nc2ccc(C(F)(F)F)cc2)[C@H](C)CN([C@@H](C)CO)C(=O)c2cc(NC(=O)Nc3ccc4c(c3)OCO4)ccc2O1", "cytotoxicity call": "inactive"},
      {"smiles": "C[C@@H]1CN([C@H](C)CO)C(=O)Cc2cc(NC(=O)Nc3ccc(C(F)(F)F)cc3)ccc2O[C@@H]1CN(C)C(=O)Nc1ccc(C(F)(F)F)cc1", "cytotoxicity call": "active"},
      {"smiles": "COc1ccc(S(=O)(=O)N(C)C[C@@H]2Oc3ccc(N(C)C)cc3C(=O)N([C@H](C)CO)C[C@@H]2C)cc1", "cytotoxicity call": "inactive"},
      {"smiles": "Cc1noc(C)c1NC(=O)Nc1ccc2c(c1)C(=O)N([C@H](C)CO)C[C@H](C)[C@@H](CN(C)C(=O)Nc1ccc(C(F)(F)F)cc1)O2", "cytotoxicity call": "inactive"},
      {"smiles": "CC1CC(OC(=O)c2ccccc2O)CC(C)(C)C1", "note": "(stereo unspecified)", "cytotoxicity call": "active"}
    ]}
  ]
}
